Assay [1] deals with Leukocyte tyrosine kinase receptor (Homo sapiens) (UniProt P29376). To be noted: at 1 µM.
The target of assay [2] is Tyrosine-protein kinase Lyn (Homo sapiens) (UniProt P07948). To be noted: at 0.1 µM.
Assay [3] shares this target. To be noted: at 1 µM.
Assay [4] has the same target. Particulars: at 0.1 µM. The source holds these as a separate data set.
Assay [5] shares this target. To be noted: at 1 µM. This is another data set of the same source.
The target of assay [6] is T1, Tyrosine-protein kinase Mer (Homo sapiens) (UniProt Q12866).
T1 sequence (whole entry): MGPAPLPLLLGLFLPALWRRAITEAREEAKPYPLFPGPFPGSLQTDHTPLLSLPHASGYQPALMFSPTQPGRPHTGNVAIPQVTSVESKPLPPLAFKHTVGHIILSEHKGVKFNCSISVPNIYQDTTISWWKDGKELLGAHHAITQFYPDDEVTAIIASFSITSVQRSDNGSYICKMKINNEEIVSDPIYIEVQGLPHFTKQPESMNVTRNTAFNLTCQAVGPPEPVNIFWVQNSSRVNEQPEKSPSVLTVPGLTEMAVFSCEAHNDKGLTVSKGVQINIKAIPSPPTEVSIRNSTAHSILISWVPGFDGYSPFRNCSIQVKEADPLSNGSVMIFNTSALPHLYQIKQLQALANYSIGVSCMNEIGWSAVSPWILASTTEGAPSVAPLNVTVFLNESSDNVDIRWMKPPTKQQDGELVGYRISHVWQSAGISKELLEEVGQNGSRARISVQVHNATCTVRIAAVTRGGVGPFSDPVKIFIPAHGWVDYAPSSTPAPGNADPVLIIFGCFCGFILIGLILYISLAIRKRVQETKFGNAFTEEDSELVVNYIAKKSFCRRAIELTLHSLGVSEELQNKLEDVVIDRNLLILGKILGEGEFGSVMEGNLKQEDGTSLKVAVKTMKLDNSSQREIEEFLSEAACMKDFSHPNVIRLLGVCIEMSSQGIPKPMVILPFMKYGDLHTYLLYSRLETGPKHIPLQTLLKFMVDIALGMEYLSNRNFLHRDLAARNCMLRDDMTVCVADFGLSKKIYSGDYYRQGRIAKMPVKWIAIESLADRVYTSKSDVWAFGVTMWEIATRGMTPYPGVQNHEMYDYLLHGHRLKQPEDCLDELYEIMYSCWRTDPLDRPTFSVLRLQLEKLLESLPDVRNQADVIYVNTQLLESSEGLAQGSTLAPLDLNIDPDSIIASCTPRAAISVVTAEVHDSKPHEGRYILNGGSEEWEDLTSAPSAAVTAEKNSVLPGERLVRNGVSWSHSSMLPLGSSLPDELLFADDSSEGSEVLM
To be noted: at 0.1 µM.

Assay [7] concerns the target T1, Tyrosine-protein kinase Mer (Homo sapiens). To be noted: at 1 µM.
For assay [8], the target named is Hepatocyte growth factor receptor (Homo sapiens) (UniProt P08581). Particulars: at 0.1 µM.
Assay [9] shares this target. To be noted: at 1 µM.
For assay [10], the target named is T2, Muscle, skeletal receptor tyrosine-protein kinase (Homo sapiens) (UniProt O15146).
T2 sequence (whole entry): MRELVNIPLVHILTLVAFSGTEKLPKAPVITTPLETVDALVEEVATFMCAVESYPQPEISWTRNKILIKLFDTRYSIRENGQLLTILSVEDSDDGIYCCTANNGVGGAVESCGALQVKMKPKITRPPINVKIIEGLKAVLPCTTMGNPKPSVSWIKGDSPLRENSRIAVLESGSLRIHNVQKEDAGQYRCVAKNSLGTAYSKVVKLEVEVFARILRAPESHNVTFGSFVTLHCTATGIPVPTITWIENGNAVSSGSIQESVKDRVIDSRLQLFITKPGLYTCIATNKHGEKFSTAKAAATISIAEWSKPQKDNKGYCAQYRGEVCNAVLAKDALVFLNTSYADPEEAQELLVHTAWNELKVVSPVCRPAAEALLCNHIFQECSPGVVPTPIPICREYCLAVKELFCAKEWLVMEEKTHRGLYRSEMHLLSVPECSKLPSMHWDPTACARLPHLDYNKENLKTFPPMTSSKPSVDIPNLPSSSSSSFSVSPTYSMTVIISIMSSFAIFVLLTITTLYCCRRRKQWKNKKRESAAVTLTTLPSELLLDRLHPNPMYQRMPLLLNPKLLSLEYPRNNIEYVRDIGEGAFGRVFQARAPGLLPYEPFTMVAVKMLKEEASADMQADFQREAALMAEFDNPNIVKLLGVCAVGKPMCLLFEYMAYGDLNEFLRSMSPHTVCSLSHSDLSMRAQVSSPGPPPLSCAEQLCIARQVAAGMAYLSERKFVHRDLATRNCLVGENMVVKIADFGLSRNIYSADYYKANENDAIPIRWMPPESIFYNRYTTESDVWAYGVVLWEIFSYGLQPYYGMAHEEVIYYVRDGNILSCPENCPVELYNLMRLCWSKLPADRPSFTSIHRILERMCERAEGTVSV
To be noted: at 0.1 µM.

Assay [11] has as its target T2, Muscle, skeletal receptor tyrosine-protein kinase (Homo sapiens). Particulars: at 1 µM.
The target of assay [12] is Platelet-derived growth factor receptor alpha (Homo sapiens) (UniProt P16234). To be noted: at 0.1 µM.
Chain of Platelet-derived growth factor receptor alpha (Homo sapiens) (P16234 whole entry): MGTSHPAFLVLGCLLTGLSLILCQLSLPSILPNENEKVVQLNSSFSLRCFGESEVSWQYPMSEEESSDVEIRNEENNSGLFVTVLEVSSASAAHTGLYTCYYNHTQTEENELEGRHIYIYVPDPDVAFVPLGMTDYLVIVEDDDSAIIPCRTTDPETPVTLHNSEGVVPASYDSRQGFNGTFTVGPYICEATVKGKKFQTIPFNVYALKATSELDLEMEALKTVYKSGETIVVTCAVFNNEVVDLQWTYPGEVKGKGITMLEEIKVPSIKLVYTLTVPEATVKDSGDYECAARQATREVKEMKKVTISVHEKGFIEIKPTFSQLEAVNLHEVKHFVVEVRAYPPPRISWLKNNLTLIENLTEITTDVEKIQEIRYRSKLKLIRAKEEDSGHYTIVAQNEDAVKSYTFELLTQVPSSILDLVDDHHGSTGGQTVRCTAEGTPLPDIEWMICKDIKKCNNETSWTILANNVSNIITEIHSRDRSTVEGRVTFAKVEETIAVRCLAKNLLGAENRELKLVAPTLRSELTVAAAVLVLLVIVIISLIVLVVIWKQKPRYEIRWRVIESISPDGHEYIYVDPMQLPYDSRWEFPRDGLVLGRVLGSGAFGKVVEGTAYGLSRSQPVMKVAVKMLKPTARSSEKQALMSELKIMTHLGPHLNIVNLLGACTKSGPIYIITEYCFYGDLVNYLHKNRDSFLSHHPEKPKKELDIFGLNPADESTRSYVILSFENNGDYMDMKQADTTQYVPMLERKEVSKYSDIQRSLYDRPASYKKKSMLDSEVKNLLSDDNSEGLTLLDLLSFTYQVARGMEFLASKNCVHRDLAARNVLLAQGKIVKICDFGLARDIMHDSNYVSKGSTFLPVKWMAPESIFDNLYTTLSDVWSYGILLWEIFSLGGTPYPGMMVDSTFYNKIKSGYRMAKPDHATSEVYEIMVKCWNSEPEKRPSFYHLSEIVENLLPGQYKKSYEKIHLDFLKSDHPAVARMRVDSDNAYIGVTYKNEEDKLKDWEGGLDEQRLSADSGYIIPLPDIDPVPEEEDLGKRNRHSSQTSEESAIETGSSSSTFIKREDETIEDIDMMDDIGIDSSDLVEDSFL
The target is the same in assay [13]. Particulars: at 1 µM.
In assay [14] the test system is Platelet-derived growth factor receptor alpha (Homo sapiens), P16234 [D842V]. To be noted: at 0.1 µM.
Chain of Platelet-derived growth factor receptor alpha (Homo sapiens), P16234 [D842V] (P16234 whole entry D842V): as the sequence (P16234 whole entry) above, with D842V counted along it
Assay [15] shares this test system. Particulars: at 1 µM.
Assay [16] concerns Platelet-derived growth factor receptor alpha (Homo sapiens), P16234 [T674I]. To be noted: at 0.1 µM.
Chain of Platelet-derived growth factor receptor alpha (Homo sapiens), P16234 [T674I] (P16234 whole entry T674I): as the sequence (P16234 whole entry) above, with T674I counted along it
The test system is the same in assay [17]. Particulars: at 1 µM.
In assay [18] the test system is Platelet-derived growth factor receptor alpha (Homo sapiens), P16234 [V561D]. To be noted: at 0.1 µM.
Assay [19] has the same test system. To be noted: at 1 µM.
Assay [20] has as its target Platelet-derived growth factor receptor beta (Homo sapiens) (UniProt P09619). Particulars: at 0.1 µM.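 Note: reported value is the mean percent inhibition of the kinase.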

Chain of Leukocyte tyrosine kinase receptor (Homo sapiens) (P29376 whole entry): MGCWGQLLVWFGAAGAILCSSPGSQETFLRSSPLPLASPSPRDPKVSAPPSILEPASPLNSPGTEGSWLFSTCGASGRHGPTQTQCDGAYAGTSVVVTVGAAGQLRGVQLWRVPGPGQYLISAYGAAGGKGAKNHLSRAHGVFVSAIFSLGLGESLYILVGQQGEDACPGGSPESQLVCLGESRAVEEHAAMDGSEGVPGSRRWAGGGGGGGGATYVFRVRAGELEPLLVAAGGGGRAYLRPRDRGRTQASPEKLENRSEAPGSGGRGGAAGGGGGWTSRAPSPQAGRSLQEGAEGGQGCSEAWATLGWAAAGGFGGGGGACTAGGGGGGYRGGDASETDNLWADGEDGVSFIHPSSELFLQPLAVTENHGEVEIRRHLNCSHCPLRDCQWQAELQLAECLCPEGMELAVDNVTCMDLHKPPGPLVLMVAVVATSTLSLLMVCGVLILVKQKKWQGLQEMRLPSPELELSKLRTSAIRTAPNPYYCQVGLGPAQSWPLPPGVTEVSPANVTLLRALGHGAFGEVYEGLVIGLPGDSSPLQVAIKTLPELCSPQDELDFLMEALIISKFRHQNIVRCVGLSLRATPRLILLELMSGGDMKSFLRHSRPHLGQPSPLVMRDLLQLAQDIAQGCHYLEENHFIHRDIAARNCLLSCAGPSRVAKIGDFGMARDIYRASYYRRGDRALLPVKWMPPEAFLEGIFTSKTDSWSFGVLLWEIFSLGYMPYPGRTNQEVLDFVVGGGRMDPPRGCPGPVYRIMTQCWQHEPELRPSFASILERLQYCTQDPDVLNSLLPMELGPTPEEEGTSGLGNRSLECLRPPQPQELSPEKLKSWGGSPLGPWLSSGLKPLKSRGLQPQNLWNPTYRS
Chain of Tyrosine-protein kinase Lyn (Homo sapiens) (P07948 2-512 limits assumed): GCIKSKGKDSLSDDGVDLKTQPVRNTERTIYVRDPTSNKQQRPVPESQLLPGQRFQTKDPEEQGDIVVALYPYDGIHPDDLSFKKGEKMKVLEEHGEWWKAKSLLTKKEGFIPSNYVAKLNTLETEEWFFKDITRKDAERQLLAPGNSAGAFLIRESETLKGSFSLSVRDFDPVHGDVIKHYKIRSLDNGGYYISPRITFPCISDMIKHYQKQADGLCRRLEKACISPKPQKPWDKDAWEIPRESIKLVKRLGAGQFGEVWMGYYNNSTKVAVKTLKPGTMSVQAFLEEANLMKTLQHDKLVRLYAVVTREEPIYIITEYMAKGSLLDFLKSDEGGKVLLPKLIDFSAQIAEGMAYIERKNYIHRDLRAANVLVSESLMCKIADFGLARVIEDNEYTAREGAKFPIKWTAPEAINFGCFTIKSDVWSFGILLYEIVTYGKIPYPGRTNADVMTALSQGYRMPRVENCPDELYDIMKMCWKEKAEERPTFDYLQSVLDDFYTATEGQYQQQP

A word on the inhibition: it is the relative decrease from the control value, in per cent. Turning to `NC(=O)c1ccc(Oc2nccc(-c3c(-c4ccc(F)cc4)ncn3C3CCNCC3)n2)cc1`, the inhibition in assay [1] was 4.14%; in assay [2], 4.17%; in assay [3] it was 5.34%; in [4] it was 1.86%; in assay [5], 4.92%; in assay [6] it was 3.18%. For the same compound, the inhibition in [7] was 6.79%; in [8], 13.2%; in assay [9], 8.14%; in assay [10] it was 3.97%; in assay [11], 9.48%; in [12], 5.32%. The inhibition in assay [13] is 10.6%; in [14], 2.12%; in assay [15], 4.3%; in [16], 2.24%; in assay [17], 6.2%; in assay [18] it was 5.07%. Further, the inhibition is 7.97% in [19] and 4.31% in assay [20].
As for `C[C@@H](Oc1cc(-n2cnc3ccc(OCC4CCN(C)CC4)cc32)sc1C(N)=O)c1ccccc1Cl`, the inhibition amounted to 10.3% in [1]; 5.95% in [2]; 17.7% in assay [3]; 4.21% in [4]; 13.8% in [5]; 1.86% in [6]. Further, the inhibition in assay [7] is 5.73%; in assay [8] it was 2.19%; in assay [9] it was 9.62%; in assay [10], 41.5%; in assay [11] it was 88.3%; in assay [12] it was 26.5%. Besides, the inhibition in [13] came to 75.7%; in assay [14] it was 10.9%; in assay [15], 54.2%; in assay [16] it was 12.7%; in assay [17], 62.1%; in assay [18], 14.7%. In addition, the inhibition in assay [19] worked out at 64.7%; in assay [20], 39.8%.
As to `COc1ccc2cc(-c3c(-c4ccncc4)nc(-c4ccc(S(C)(=O)=O)cc4C)n3C)ccc2c1`, the inhibition stood at 5.96% in [1]; 6.65% in assay [2]; 22.3% in assay [3]; 3.79% in assay [4]; 16.7% in assay [5]; 2.19% in assay [6]. Further, the inhibition in assay [7] was determined as 9.48%; in [8], 2.55%; in [9] it was 4.21%; in [10], 3.24%; in assay [11], 6.38%; in assay [12] it was 7.63%. In addition, the inhibition was 23.6% in [13]; 2.7% in assay [14]; 12.3% in [15]; 7.17% in [16]; 10.1% in assay [17]; 8.36% in [18]. Also, the inhibition in assay [19] was determined as 15.3%; in [20] it was 2.38%.
Turning to `Fc1ccc(-c2ncn(CCCN3CCOCC3)c2-c2ccncc2)cc1`, the inhibition in assay [1] was -2.09%; in assay [2], -0.59%; in assay [3], -0.14%; in assay [4], -1%; in assay [5], -0.37%; in [6], 0.24%. Further, the inhibition is -0.01% in [7]; 3.89% in assay [8]; -1.62% in [9]; -0.13% in [10]; 1.32% in assay [11]; 6.11% in assay [12]. The inhibition in assay [13] was 7.26%; in [14], 2.37%; in assay [15] it was 1.54%; in assay [16], 1.55%; in assay [17], -0.15%; in assay [18], -0.24%. The inhibition in assay [19] is 3.42%; in [20], -0.37%.
Consider `COc1cc(C)c(N(C)C(=O)CN(C)C)cc1Nc1nc(Nc2cccc(F)c2C(N)=O)c2cc[nH]c2n1`, for which the inhibition is 57.5% in assay [1]; 0.96% in assay [2]; 2.25% in [3]; -0.16% in [4]; 0.99% in assay [5]; 1.74% in assay [6]. Moreover, the inhibition was 1.94% in assay [7]; -0.92% in assay [8]; 1.68% in assay [9]; 1.6% in assay [10]; 3.08% in assay [11]; 4.02% in assay [12]. The inhibition is 7.22% in [13]; 0.9% in assay [14]; 0.89% in [15]; 1.14% in assay [16]; -0.57% in assay [17]; -2.16% in assay [18]. Also, the inhibition in assay [19] was 2.56%; in assay [20], 0.52%.
As for `CCc1nccc2c1nc(-c1nonc1N)n2CC`, the inhibition in [1] was 6.1%; in assay [2] it was 3.82%; in [3] it was 6.26%; in assay [4], 1.19%; in assay [5] it was 2.71%; in assay [6], -0.98%. Also, the inhibition was 0.92% in assay [7]; 2.04% in assay [8]; 2.39% in assay [9]; 1.31% in assay [10]; 0.59% in [11]; 5.23% in [12]. In addition, the inhibition turned out to be 11.5% in [13]; 2.48% in assay [14]; 9.06% in assay [15]; 2.57% in assay [16]; 0.49% in assay [17]; 0.72% in assay [18]. Besides, the inhibition in assay [19] worked out at 6.72%; in assay [20], 2.42%.
As to `O=C(Nc1n[nH]c2cc(-c3cc(F)ccc3F)ccc12)C1CC1`, the inhibition in assay [1] was 2.7%; in assay [2], 5.22%; in assay [3], 5.51%; in [4] it was 3.27%; in assay [5] it was 2.53%; in assay [6] it was 0.82%. In addition, the inhibition in assay [7] was found to be 2.71%; in assay [8] it was 6.12%; in assay [9] it was 4.36%; in assay [10], 3.35%; in assay [11] it was 10.1%; in [12], 7.53%. For the same compound, the inhibition amounted to 18.3% in assay [13]; 2.07% in assay [14]; 7.89% in [15]; 5.2% in [16]; 9.61% in assay [17]; 3.2% in assay [18]. Moreover, the inhibition was found to be 13.2% in assay [19] and 3.6% in assay [20].
